Data on 32 molecules can be found in PubChem BioAssay (Tox21).

Structures are written as SMILES. Records with an inconclusive call do not appear. Calls of active or inactive are those of the source. Unless noted, calls follow the shape of the dose curve; as a rule, active = well fitted curve in the direction sought with a large enough effect in the repeat runs; inconclusive = weak or mixed curves; inactive = no such curve, though single readings can be large; an effect the other way counts as inactive or inconclusive.

The nature of test [1]: qHTS assay to identify small molecule agonists of the retinoic acid receptor (RAR) signaling pathway (AID 1159553). Also: potency is read from the fitted curve at half-maximal effect. As to conditions: C3RL4 RARE luciferase reporter, agonist, 6 h; series mostly up to 73.3 µM. An outline of the steps:
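C3RL4 RARE-luciferase cells were seeded at 1,000/well and grown overnight at 37 C, then exposed to compounds for 6 hr at 37 C, 5% CO2. Luciferase reagent was added and luminescence was read after 30 min at room temperature.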
Background: In qHTS, concentration-response curves come from the screen itself.

The target of test [2] is Luciferin 4-monooxygenase (Photinus pyralis) (UniProt P08659). Put plainly: qHTS assay to identify small molecule inhibitors of firefly luciferase (AID 1224835). Also: nearly all actives have a fitted effect of over 25% in size. Also: potency is read from the fitted curve at half-maximal effect. To be noted: purified P. pyralis luciferase, luminescence inhibition; series mostly up to 115 µM. In short, it runs like this: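 Quantitative HTS format; KM concentrations of both substrates. Purified P. pyralis FLuc activity quantified from luminescence images.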

A short description of test [3]: qHTS assay to identify small molecule agonists of the constitutive androstane receptor (CAR) signaling pathway - cell viability counter screen (AID 1224836). Also: nearly all actives have a fitted effect of over 45% in size. To be noted: HepG2-CYP2B6-hCAR viability, CellTiter-Fluor, 23 h, PK11195 added to every well; series mostly up to 92.4 µM. In short, it runs like this: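 Cells were seeded and incubated 4 hrs. Compounds were added across 15 concentrations together with PK11195 at 0.75 uM final. Plates were incubated 23 hrs at 37 C. CellTiter-Fluor was added and fluorescence measured.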

Test [4] is described as follows: qHTS assay to identify small molecule antagonists of the estrogen related receptor (ERR) signaling pathway from Tox21 library - cell viability counter screen (AID 1224834). Also: nearly all actives have a fitted effect of over 30% in size. Also: potency is read from the fitted curve at half-maximal effect. To be noted: ERR reporter cells viability, CellTiter-Fluor, 17.5 h; series mostly up to 92.4 µM. In short, it runs like this:
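ERR reporter cells, 2,000 per well, rested 6 h, then exposed to compound in DMSO for 17.5 hours at 37 C. Viability read as fluorescence after 30 min with CellTiter-Fluor.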

Test [5] can be described thus: qHTS assay to identify small molecule antagonists of the estrogen related receptor (ERR) signaling pathway - cell viability counter screen (AID 1224818). As to conditions: ERR reporter cell line viability counter screen; series mostly up to 46.1 µM. In short, it runs like this:
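ERR cells, 2,000 per well, compound added after 6 h and incubated 17.5 h at 37 C. Viability read by CellTiter-Fluor fluorescence after a further 30 min at 37 C.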

A short description of test [6]: qHTS assay to identify small molecule antagonists of the estrogen related receptor (ERR) signaling pathway (AID 1224819; also: nearly all actives have a fitted effect of over 50% in size; also: potency is read from the fitted curve at half-maximal effect). As to conditions: ERR reporter cell line, luciferase inhibition; series mostly up to 46.1 µM. An outline of the steps:
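ERR reporter cell line (NTP) plated at 2,000 cells/well, settled 6 h at 37C/5% CO2, then exposed to LOPAC compounds for 18 h at 37C. One-Glo luciferase luminescence read after 30 min at room temperature.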

Test [7] in a line: qHTS assay to identify small molecule agonists of the estrogen related receptor (ERR) signaling pathway (AID 1224820). Also: potency is read from the fitted curve at half-maximal effect. To be noted: ERR reporter cell line, luciferase agonist mode; series mostly up to 46.1 µM. An outline of the steps: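 ERR reporter cells (NTP line) plated 2,000/well, incubated 6 h at 37 C/5% CO2, then pinned with compounds in DMSO and held 18 h at 37 C. One-Glo added; luminescence read after 30 min at room temperature.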

For test [8], the system named is estrogen-related receptor alpha (ERRalpha) with PGC-1alpha coactivator, human. Put plainly: qHTS assay to identify small molecule antagonists of the estrogen related receptor signaling pathway with the pleiotropic PPARgamma coactivator (PGC) (AID 1224821; calls by dose curve;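 also: lower luminescence signal means antagonism of PGC/ERR signalling; nearly all actives have a fitted effect of over 50% in size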). To be noted: ERR/PGC reporter cell line, luciferase, antagonist mode; series mostly up to 46.1 µM. In short, it runs like this:
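Cells engineered for PGC/ERR signalling (line from NTP) were plated 6 h at 37 C/5% CO2, then exposed to DMSO-dissolved compound for 18 h at 37 C. Luciferase activity was read by One-Glo luminescence after 30 min at room temperature.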

The nature of test [9]: qHTS assay to identify small molecule antagonists of the estrogen related receptor signaling pathway with the pleiotropic PPARgamma coactivator (PGC) cell viability counter screen (AID 1224822). As to conditions: ERR/PGC reporter cell line viability counter screen; series mostly up to 46.1 µM. In short, it runs like this:
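PGC/ERR cells rested 6 h, then compound-treated 17.5 h at 37 C. CellTiter-Fluor added for 30 min at 37 C, viability measured by fluorescence intensity.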

Chain of Luciferin 4-monooxygenase (Photinus pyralis) (P08659 whole entry, looked up): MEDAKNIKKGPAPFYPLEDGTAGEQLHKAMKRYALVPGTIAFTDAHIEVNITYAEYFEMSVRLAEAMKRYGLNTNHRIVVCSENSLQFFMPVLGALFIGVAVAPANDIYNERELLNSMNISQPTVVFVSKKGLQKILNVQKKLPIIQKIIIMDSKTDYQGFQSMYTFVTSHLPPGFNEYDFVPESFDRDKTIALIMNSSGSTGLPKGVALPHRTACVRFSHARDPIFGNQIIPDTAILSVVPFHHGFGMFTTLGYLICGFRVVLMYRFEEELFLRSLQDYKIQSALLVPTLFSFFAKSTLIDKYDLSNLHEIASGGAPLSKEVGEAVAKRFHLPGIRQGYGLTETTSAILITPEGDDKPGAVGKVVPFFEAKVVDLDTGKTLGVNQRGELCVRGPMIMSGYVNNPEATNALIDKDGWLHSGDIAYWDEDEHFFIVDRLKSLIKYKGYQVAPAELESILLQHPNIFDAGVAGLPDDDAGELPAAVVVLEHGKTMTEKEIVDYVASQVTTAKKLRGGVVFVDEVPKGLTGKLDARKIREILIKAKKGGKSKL

With `S=C1NC=NC2N=CNC12` (stereo not drawn), the Potency entry in [1], in test [2] and in test [3] was “inactive” throughout.
With `Cc1ccc2nc(-c3ccc(N)cc3)sc2c1S(=O)(=O)O`, the Potency in [1] was 0.426 µM (active); in test [2], 1.39 µM (active). Further, the Potency entry in test [4] and in test [3] was “inactive” throughout.
With `O=C(CCCCCCCCc1cccnc1)N1CCC(C=C(c2ccccc2)c2ccccc2)CC1`, the Potency result in test [1] and in test [2] was “inactive” in each case. Also, the Potency in test [4] is 54.5 µM (active).
As to `c1ccc2cc3c4ccccc4c4ccccc4c3cc2c1`, the Potency entry in [1] and in test [4] was “inactive” in each case.
Consider `N[C@@H](Cn1ccc(=O)c(O)c1)C(=O)O`, for which the Potency result in [5], in test [6], in [7], in test [8] and in test [9] was “inactive” throughout.
Consider `COc1cc(/C=C/C(=O)CC(=O)/C=C/c2ccc(O)c(OC)c2)ccc1O`, for which the Potency in [1] is 9.75 µM (active); in [4], 21.8 µM (active); in [2], 28.4 µM (active).
Consider `CCNc1nc2c(ncn2[C@H]2C[C@H](O)[C@@H](CO)O2)c(=O)[nH]1`, for which the Potency result in test [5], in test [6], in test [7], in test [8] and in test [9] was “inactive” throughout.
For `COc1ccc2c(c1)CCC1C2CC[C@@]2(C)C1CC[C@@H]2NCCCCCCN1C(=O)CCC1=O` (stereo partly drawn), the Potency entry in test [5], in test [6], in test [7] and in [8] was “inactive” throughout.
Turning to `O=C(O)CCc1ccc(NCc2cccc(Oc3ccccc3)c2)cc1`, the Potency entry in [5], in [6], in [7], in [8] and in test [9] was “inactive” each time.
With `O=C(N[C@H](CO)[C@H](O)c1ccc([N+](=O)[O-])cc1)C(Cl)Cl`, the Potency result in [1], in [5], in [9], in [4], in [2] and in test [3] was “inactive” each time.
With `C[C@@H](NCCc1ccc(O)cc1)[C@@H](O)c1ccc(O)cc1`, the Potency result in [5], in test [6], in test [7], in test [8] and in test [9] was “inactive” in each case.
In the case of `N.N.O=C(O)C1(C(=O)O)CCC1.[Pt+2]`, in test [5], the Potency entry is “inactive”.
Turning to `CNCC[C@H](Oc1ccc(C(F)(F)F)cc1)c1ccccc1`, the Potency result in test [5] was “inactive”.
For the molecule `Oc1ccc(Cl)cc1C1CCCC1`, the Potency result in test [1], in test [4], in [2] and in test [3] was “inactive” each time.
Regarding `CC(Cc1ccc(O)c(O)c1)C(C)Cc1ccc(O)c(O)c1` (stereo not drawn), the Potency result in test [1] and in test [3] was “inactive” throughout. In [2], the Potency is 71 µM (active).
`CC1C(=O)N(C)C(=O)c2nc[nH]c21` (stereo not drawn): the Potency result in test [5], in test [6], in [7], in test [8] and in test [9] was “inactive” throughout.
As for `Cc1nc2c(OCc3ccccc3)cccn2c1CC#N`, the Potency entry in test [5], in [6], in test [7] and in test [8] was “inactive” throughout.
Regarding `N=S(=O)(O)Cc1noc2ccccc12`, the Potency entry in test [5], in test [6], in [7], in test [8] and in test [9] was “inactive” in each case.
In the case of `Nc1cc(Cl)c(NC2=NCCN2)c(Cl)c1`, the Potency entry in test [5], in test [6], in [7], in test [8] and in test [9] was “inactive” throughout.
For `NC1(C(=O)O)CCCCC1`, the Potency result in test [5], in test [6], in test [7], in test [8] and in test [9] was “inactive” each time.
In the case of `NCCCCCCCCCCN`, the Potency result in test [5], in [6], in test [7], in [8] and in [9] was “inactive” in each case.
Consider `CC1=C(/C=C/C(C)=C/C=C/C(C)=C\C(=O)O)C(C)(C)CCC1`, for which the values for the Potency in test [1] and in test [2] were 0.0194 µM (active) and 63.5 µM (active), respectively. The Potency result in test [5], in test [9], in [4] and in test [3] was “inactive” in each case.
For the molecule `Nc1ncnc2c1nc(Sc1ccc(Cl)cc1)n2[C@H]1OC2COP(=O)(O)O[C@@H]2C1O` (stereo partly drawn), the Potency entry in test [5], in test [6], in [7], in test [8] and in [9] was “inactive” each time.
With `O=C1CCCCCCCCCCCCCC1`, the Potency result in test [1], in [4], in [2] and in test [3] was “inactive” each time.
Consider `Cc1cc(NC2CCCCC2)nc(-n2nc(C)cc2C)n1`, for which the Potency entry in test [5] and in [7] was “inactive” throughout. For the same molecule, the Potency in [6] is 10.2 µM (active).
On to `N#C/C(=C\c1ccc(O)c(O)c1)C(=O)NCCc1ccccc1`, for which the Potency entry in test [5], in [6], in test [7], in test [8] and in [9] was “inactive” in each case.
As for `N.N.N.N.N.N.N.N.N.N.N.N.N.N.O.O.[Cl-].[Cl-].[Cl-].[Cl-].[Cl-].[Cl-].[Ru+4].[Ru+5].[Ru+5]`, the Potency result in [5] is “inactive”.
Turning to `C[C@H]1O[C@@H](O[C@H]2CC[C@@]3(C)[C@H](CC[C@@H]4[C@@H]3C[C@@H](O)[C@]3(C)[C@@H](C5=CC(=O)OC5)CC[C@]43O)C2)C[C@H](O)[C@@H]1O[C@H]1C[C@H](O)[C@H](O[C@H]2C[C@H](O)[C@H](O[C@@H]3O[C@H](CO)[C@@H](O)[C@H](O)[C@H]3O)[C@@H](C)O2)[C@@H](C)O1`, the Potency entry in test [1] and in [2] was “inactive” throughout. In addition, the Potency in test [4] was 0.168 µM (active).
As to `NCc1cccc(C2CCN(C(=O)c3ccc(C#Cc4ccccc4F)o3)CC2)c1`, the Potency entry in test [1] and in [2] was “inactive” throughout. The Potency in test [4] is 68.6 µM (active).
Turning to `COc1ccc(/C=C/C(=O)Nc2ccccc2C(=O)O)cc1OC`, the Potency entry in [5], in test [6], in [8] and in test [9] was “inactive” in each case. The Potency in test [7] is 1.68 µM (active).
For the molecule `C=CCc1cc(S(=O)(=O)c2ccc(O)c(CC=C)c2)ccc1O`, the Potency result in test [1], in [2] and in test [3] was “inactive” in each case.
Consider `CCCOC(=O)c1ccc(O)cc1`, for which the Potency in test [1] is 54.5 µM (active); in [2] it was 89.4 µM (active). Further, the Potency result in test [5], in test [6], in test [8], in test [9] and in test [3] was “inactive” in each case.
